Data from the supplement of paper PMC10849652.
Targets with a hit are over-represented here; the source holds about 8,800 in all. About 0.5% of all pairs of compound and target were hits. Values without a mark were called inactive.

How the values were obtained:
Experiment in all cases: log2 fold change, soluble protein after heating vs DMSO (PISA); higher = thermal stabilisation; K562 lysate, 10 uM; active = over 0.2 and 3.5 SD of the protein, either way, in both replicates (recomputed)
nilotinib = compound: Cc1cn(-c2cc(NC(=O)c3ccc(C)c(Nc4nccc(-c5cccnc5)n4)c3)cc(C(F)(F)F)c2)cn1 [nilotinib]
Method in brief: (§1)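 Soluble protein was defined as the supernatant remaining after 21,000xg for 90 min, following pooling of heated aliquots and adjustment to 0.5% NP-40 at 4°C. Before that, crude K562 extract at 1 mg/mL protein in PBS pH 7.4 with 1 mM MgCl2 was treated with 10 μM compound for 30 min and heated for 3 min across 48°C-58°C. Quantification used TMTpro 16plex LC-MS/MS with channel sums equalised, and values are log-two fold changes in thermal stability relative to solvent controls from duplicates.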

[1] = compound: Cc1nc(Nc2n[nH]c3c2CN(C(=O)N[C@H](CN(C)C)c2ccccc2)C3(C)C)c2sccc2n1
Method in brief: as §1

dasatinib = compound: Cc1nc(Nc2ncc(C(=O)Nc3c(C)cccc3Cl)s2)cc(N2CCN(CCO)CC2)n1 [dasatinib]
Method in brief: as §1

[2] = compound: Cc1ncc(-c2ccnc(Nc3ccc(S(C)(=O)=O)cc3)n2)n1C(C)C
Method in brief: as §1

[3] = compound: Cn1cc(-c2ccc3c(c2)CCN3C(=O)Cc2cccc(C(F)(F)F)c2)c2c(N)ncnc21
Method in brief: as §1

quisinostat = compound: Cn1cc(CNCC2CCN(c3ncc(C(=O)NO)cn3)CC2)c2ccccc21 [quisinostat]
Method in brief: as §1

tipifarnib = compound: Cn1cncc1[C@@](N)(c1ccc(Cl)cc1)c1ccc2c(c1)c(-c1cccc(Cl)c1)cc(=O)n2C [tipifarnib]
Method in brief: as §1

[4] = compound: NC(=O)Nc1cc(-c2cccc(F)c2)sc1C(=O)N[C@H]1CCCNC1
Method in brief: as §1

[5] = compound: NC(=O)c1cnc(N[C@@H]2CCCC[C@@H]2N)nc1Nc1cccc(-n2nccn2)c1
Method in brief: as §1

[6] = compound: NC1(c2ccc(-c3nc4ccn5c(=O)[nH]nc5c4cc3-c3ccccc3)cc2)CCC1
Method in brief: as §1

Sequence of UniProt Q15102 (Q15102 whole entry, looked up): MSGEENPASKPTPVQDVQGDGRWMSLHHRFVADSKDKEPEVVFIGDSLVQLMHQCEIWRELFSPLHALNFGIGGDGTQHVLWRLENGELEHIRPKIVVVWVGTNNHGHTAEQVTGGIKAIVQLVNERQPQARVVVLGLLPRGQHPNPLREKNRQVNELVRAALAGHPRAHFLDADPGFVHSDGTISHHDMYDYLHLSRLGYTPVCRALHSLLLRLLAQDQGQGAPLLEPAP
Sequence of UniProt Q8TAT6 (Q8TAT6 whole entry, looked up): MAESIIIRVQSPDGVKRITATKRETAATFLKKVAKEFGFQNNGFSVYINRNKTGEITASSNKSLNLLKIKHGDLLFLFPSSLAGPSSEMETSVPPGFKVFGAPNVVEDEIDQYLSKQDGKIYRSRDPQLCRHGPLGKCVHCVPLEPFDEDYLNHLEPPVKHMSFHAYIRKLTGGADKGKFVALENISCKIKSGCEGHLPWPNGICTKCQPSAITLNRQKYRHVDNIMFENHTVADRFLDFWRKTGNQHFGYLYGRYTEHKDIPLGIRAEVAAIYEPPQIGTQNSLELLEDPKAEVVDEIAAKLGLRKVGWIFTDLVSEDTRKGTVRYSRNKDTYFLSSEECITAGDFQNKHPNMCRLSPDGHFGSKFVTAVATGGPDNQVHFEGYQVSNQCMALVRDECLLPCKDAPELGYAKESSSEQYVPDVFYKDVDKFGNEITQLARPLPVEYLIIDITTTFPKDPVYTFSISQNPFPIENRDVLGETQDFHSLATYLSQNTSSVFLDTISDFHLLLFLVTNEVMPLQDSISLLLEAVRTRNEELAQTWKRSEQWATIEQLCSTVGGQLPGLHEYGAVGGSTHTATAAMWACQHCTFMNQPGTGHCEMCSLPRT
Sequence of UniProt Q9NQR4 (Q9NQR4 whole entry, looked up): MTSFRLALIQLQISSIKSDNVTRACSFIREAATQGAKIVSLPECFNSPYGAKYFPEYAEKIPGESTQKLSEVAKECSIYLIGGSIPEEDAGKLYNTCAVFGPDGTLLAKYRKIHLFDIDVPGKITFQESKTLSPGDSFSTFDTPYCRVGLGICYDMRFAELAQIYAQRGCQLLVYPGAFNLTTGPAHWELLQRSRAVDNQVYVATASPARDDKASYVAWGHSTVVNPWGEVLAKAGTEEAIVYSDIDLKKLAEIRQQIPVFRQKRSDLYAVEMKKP
Sequence of UniProt Q9BSD7 (Q9BSD7 whole entry, looked up): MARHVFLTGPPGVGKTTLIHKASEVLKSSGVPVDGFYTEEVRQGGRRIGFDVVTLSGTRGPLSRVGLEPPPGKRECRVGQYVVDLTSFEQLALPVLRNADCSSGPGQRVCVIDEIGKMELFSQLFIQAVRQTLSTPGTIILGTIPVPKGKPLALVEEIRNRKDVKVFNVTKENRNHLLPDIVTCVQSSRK
Sequence of UniProt Q9H4L5 (Q9H4L5 whole entry, looked up): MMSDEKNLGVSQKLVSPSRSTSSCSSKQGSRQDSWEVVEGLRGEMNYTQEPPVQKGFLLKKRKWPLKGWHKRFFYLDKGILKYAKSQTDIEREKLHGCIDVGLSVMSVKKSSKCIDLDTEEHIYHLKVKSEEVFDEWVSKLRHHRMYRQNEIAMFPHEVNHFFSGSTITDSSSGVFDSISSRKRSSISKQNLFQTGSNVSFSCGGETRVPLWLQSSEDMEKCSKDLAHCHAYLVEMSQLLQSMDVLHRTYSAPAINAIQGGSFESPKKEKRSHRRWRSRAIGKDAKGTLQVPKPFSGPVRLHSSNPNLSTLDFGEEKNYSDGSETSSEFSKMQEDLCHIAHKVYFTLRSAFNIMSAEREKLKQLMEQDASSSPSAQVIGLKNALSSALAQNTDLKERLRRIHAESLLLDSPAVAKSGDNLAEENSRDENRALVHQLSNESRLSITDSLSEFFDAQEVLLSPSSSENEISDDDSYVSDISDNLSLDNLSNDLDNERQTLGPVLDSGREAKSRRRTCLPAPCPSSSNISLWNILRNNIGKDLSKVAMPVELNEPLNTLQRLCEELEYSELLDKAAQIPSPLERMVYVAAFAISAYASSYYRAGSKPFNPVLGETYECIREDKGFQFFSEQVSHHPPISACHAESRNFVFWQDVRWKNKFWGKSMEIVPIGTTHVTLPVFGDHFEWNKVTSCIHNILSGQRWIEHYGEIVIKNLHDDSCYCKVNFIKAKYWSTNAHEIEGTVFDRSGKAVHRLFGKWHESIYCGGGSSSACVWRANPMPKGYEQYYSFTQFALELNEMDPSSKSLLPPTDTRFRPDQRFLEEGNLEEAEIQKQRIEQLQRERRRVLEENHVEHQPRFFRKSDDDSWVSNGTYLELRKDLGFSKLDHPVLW
Sequence of UniProt P52701 (P52701 whole entry, looked up): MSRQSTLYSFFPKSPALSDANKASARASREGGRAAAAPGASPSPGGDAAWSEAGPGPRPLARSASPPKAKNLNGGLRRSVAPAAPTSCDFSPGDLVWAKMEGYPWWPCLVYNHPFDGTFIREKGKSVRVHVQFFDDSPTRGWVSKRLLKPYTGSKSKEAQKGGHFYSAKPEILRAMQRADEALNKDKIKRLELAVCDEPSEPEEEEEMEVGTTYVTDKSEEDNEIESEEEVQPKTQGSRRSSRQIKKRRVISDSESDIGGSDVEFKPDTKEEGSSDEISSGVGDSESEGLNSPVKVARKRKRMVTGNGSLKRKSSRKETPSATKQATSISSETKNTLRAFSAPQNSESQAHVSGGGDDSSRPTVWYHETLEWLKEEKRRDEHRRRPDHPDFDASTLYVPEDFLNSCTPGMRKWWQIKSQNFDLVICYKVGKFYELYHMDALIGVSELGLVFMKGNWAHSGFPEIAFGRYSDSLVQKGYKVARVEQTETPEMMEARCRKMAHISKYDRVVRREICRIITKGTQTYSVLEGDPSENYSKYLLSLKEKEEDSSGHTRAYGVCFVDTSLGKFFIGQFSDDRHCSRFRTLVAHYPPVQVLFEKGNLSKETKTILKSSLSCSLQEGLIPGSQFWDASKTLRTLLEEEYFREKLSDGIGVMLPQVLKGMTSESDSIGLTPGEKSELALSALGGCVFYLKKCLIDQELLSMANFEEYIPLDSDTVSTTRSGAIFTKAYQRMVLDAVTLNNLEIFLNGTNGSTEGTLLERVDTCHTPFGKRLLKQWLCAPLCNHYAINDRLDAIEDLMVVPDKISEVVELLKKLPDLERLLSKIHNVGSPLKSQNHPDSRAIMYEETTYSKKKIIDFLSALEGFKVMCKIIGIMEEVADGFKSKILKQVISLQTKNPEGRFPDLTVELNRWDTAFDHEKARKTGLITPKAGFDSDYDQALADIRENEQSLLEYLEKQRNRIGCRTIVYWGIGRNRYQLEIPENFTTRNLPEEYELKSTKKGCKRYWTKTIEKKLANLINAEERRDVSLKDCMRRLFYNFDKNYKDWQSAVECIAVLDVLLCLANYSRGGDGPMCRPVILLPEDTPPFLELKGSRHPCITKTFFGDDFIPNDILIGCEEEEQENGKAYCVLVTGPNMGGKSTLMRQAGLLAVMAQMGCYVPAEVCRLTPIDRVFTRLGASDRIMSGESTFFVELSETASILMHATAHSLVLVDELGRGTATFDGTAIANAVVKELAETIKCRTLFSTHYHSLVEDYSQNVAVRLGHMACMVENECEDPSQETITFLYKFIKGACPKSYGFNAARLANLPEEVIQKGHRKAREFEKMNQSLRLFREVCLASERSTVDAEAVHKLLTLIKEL
Sequence of UniProt Q9NX02 (Q9NX02 whole entry, looked up): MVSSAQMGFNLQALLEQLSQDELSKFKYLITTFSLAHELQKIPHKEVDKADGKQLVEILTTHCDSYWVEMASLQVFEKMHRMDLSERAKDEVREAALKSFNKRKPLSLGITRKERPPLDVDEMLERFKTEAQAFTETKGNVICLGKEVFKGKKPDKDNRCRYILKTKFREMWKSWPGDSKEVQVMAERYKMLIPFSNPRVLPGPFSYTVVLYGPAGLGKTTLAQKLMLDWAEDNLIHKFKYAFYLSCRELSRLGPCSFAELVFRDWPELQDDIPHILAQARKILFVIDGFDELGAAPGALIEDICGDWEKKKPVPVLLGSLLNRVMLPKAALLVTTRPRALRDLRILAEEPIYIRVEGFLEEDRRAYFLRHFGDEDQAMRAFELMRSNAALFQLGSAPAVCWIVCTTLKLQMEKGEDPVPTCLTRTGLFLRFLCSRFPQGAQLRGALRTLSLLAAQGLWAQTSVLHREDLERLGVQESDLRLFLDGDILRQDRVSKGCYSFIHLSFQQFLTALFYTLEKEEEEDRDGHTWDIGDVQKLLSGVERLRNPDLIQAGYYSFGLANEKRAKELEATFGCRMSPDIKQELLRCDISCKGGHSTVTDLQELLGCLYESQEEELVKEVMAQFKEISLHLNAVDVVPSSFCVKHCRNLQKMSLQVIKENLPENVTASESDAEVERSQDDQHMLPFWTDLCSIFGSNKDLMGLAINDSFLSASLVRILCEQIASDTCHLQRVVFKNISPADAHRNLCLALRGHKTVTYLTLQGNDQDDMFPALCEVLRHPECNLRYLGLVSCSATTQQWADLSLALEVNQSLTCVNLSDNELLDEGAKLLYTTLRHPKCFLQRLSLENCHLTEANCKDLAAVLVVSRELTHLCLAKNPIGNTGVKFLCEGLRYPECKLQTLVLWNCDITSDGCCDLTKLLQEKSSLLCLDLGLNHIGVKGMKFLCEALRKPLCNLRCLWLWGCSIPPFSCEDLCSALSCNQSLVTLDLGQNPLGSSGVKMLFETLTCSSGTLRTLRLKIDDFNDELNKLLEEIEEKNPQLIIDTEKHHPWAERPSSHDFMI
Sequence of UniProt P00156 (P00156 whole entry, looked up): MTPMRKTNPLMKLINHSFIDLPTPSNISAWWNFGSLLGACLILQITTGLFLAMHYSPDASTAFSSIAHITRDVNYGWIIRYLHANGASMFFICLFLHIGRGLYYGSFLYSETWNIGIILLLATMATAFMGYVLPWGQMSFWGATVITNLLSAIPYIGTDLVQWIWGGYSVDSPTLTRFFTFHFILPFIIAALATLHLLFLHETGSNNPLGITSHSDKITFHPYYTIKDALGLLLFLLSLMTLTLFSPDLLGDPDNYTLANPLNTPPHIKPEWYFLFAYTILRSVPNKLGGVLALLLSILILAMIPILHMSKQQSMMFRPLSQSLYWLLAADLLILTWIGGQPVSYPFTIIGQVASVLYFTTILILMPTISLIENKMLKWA

Target | log2 fold change (nilotinib) | log2 fold change [1] | log2 fold change (dasatinib) | log2 fold change [2] | log2 fold change [3] | log2 fold change (quisinostat) | log2 fold change (tipifarnib) | log2 fold change [4] | log2 fold change [5] | log2 fold change [6]
PARG (UniProt Q86W56) | 0.006 | 0.017 | -0.033 | 0.007 | -0.004 | -0.081 | -0.007 | 0.097 | 0.006 | 0.006
NIPBL (UniProt Q6KC79) | 0.06 | -0.002 | -0.037 | 0.019 | 0.091 | -0.043 | 0.014 | 0.02 | 0.003 | 0.018
PANK2 (UniProt Q9BZ23) | -0.068 | -0.111 | 0.135 | 0.001 | -0.032 | 0.045 | 0.126 | -0.053 | -0.005 | –
NIT2 (UniProt Q9NQR4) | -0.011 | 0.001 | -0.03 | -0.021 | -0.027 | 0.004 | 0.019 | 0.021 | -0.016 | -0.023
PAIP2 (UniProt Q9BPZ3) | 0.136 | 0.062 | -0.047 | -0.009 | -0.049 | 0.007 | -0.1 | -0.087 | -0.02 | -0.018
PAFAH1B3 (UniProt Q15102) | 0.005 | 0.036 | -0.057 | -0.026 | 0.03 | 0.01 | -0.01 | -0.009 | 0.031 | 0.021
MSH6 (UniProt P52701) | -0.005 | 0.011 | -0.073 | -0.002 | 0.03 | -0.091 | -0.009 | 0.072 | 0.006 | -0.045
NTPCR (UniProt Q9BSD7) | 0.019 | -0.01 | -0.061 | 0.056 | 0.032 | -0.088 | 0.003 | 0.028 | 0.017 | -0.027
NPLOC4 isoform 2 (UniProt Q8TAT6) | -0.005 | 0.007 | 0.019 | 0.007 | 0.004 | -0.037 | 0 | -0.006 | 0.018 | -0.023
NLRP2 (UniProt Q9NX02) | -0.002 | 0.013 | -0.019 | 0.007 | 0.032 | -0.031 | -0.008 | 0.013 | 0.003 | 0.026
NOC2L (UniProt Q9Y3T9) | 0.027 | 0.022 | -0.03 | -0.046 | -0.052 | -0.082 | -0.087 | 0.058 | 0.014 | -0.019
MT-CYB (UniProt P00156) | 0.063 | -0.081 | 0.16 | 0.011 | 0 | -0.131 | -0.184 | -0.003 | -0.037 | -0.06
NCAPD2 (UniProt Q15021) | 0.006 | 0.01 | -0.037 | -0.001 | 0.031 | -0.064 | -0.019 | 0.044 | 0.003 | -0.009
NEK7 (UniProt Q8TDX7) | 0.003 | 0.016 | -0.03 | 0.045 | 0.168 | -0.018 | -0.006 | 0.033 | 0.018 | 0.01
PAGE2B (UniProt Q5JRK9) | 0.036 | -0.007 | 0.032 | 0.062 | -0.016 | 0.001 | 0.026 | 0.041 | -0.018 | 0.164
MRPS12 (UniProt O15235) | -0.026 | 0.061 | -0.104 | -0.041 | -0.007 | -0.051 | -0.012 | 0.01 | 0.018 | 0.063
MRPL51 (UniProt Q4U2R6) | -0.029 | -0.006 | -0.056 | -0.054 | -0.055 | 0.27 (active) | -0.003 | 0.055 | -0.003 | 0.024
NCAPH2 (UniProt Q6IBW4) | -0.029 | 0 | -0.011 | -0.048 | 0.066 | 0.051 | -0.014 | 0.058 | 0.004 | 0.025
PAK1 (UniProt Q13153) | 0.028 | 0.02 | 0.046 | 0.012 | -0.024 | 0.044 | -0.053 | -0.028 | -0.025 | -0.012
NCAPD3 (UniProt P42695) | 0.005 | -0.022 | -0.041 | 0.005 | 0.005 | -0.06 | 0.005 | 0.078 | -0.014 | -0.028
NR2F2 (UniProt P24468) | -0.063 | 0.107 | -0.027 | -0.125 | -0.006 | -0.024 | 0.034 | 0.125 | 0.024 | 0.029
MTCH2 (UniProt Q9Y6C9) | 0.044 | -0.005 | 0 | -0.014 | -0.024 | -0.104 | 0.018 | 0 | -0.027 | 0.001
NUP133 (UniProt Q8WUM0) | 0.023 | -0.006 | -0.026 | 0.019 | 0.056 | -0.092 | -0.039 | 0.006 | 0.005 | -0.016
MSH3 (UniProt P20585) | -0.007 | 0.034 | -0.03 | 0.028 | 0.014 | -0.037 | -0.001 | -0.003 | 0.011 | -0.035
ORC3 isoform 2 (UniProt Q9UBD5) | -0.014 | 0 | -0.084 | -0.014 | -0.012 | -0.038 | -0.014 | 0.099 | 0.027 | -0.079
N6AMT1 (UniProt Q9Y5N5) | -0.009 | 0.1 | 0.002 | 0.018 | 0.013 | 0 | 0.06 | -0.013 | -0.027 | 0.037
PARP14 (UniProt Q460N5) | 0.004 | -0.022 | -0.024 | 0.068 | 0.256 | -0.025 | -0.068 | 0.128 | 0.051 | -0.09
NUDT5 (UniProt Q9UKK9) | 0.021 | 0 | 0.045 | 0.008 | -0.024 | -0.016 | -0.013 | -0.018 | -0.013 | -0.014
OSBPL3 isoform 2 (UniProt Q9H4L5) | 0.085 | -0.048 | -0.191 | -0.026 | 0.024 | -0.051 | -0.02 | 0.003 | 0.017 | -0.151
MTHFD1, A0A384N5Y3 | 0.005 | -0.018 | -0.081 | -0.008 | 0.032 | -0.044 | -0.02 | 0.039 | 0.008 | -0.017
